This note sets out measurements from PubChem BioAssay (Tox21).

Results filed as inconclusive are left out. A call without a number means that no potency is given here. Calls of active or inactive are those of the source. The call rests on the fitted dose curve; in most records, active means well fitted cell-killing curve with a large enough effect in the repeat runs; inconclusive means weak or mixed curves; inactive means flat fitted curve, though single readings scatter.

A short description of this assay: qHTS RealTime-Glo MT Cell Viability Assay in HepG2 cells - 16 hour (AID 1224885). Further: nearly all actives have a fitted effect of over 50% in size. As to conditions: RealTime-Glo luminescence; series mostly up to 76.8 µM. The source says:
U.S. Tox21 Program National Center for Advancing Translational Sciences [NCATS] NIH Chemical Genomics Center [NCGC] U.S. Environmental Protection Agency [EPA] National Institutes of Environmental Health Sciences [NIEHS] National Toxicology Program [NTP] U.S. Food and Drug Administration [FDA] Tox21 Assay Overview: Measure of cell viability is critical in the cell-base assay. Analysis of cell viability is necessary for the characterization of cell responses to cytotoxic drugs and environmental stress. A RealTime-Glo MT Cell Viability Assay to monitor cell viability in real time of continues cell culture during 40 hours of compound treatment was used to screen Tox21 10K library compounds in HepG2 cells. The RealTime-Glo MT Cell Viability Assay is a nonlytic, homogeneous, bioluminescent method to measure cell viability in real time using a simple, plate-based method. The assay involves adding NanoLuc luciferase and a cell-permeant prosubstrate to cells in culture. Viable cells reduce the proprietary prosubstrate to generate a substrate for NanoLuc luciferase. This substrate diffuses from cells into the surrounding culture medium, where it is rapidly used by the NanoLuc Enzyme to produce a luminescent signal. The signal correlates with the number of viable cells, making the assay well suited for cytotoxicity studies.
Tox21 Assay Protocol Summary: The mixture of HepG2 cell suspension and reagents were dispensed at 600cells/6 ul/well in 1536-well tissue culture treated black solid bottom plates using a Multidrop dispenser. After the assay plates were incubated at a 37 C/5% CO2 incubator for 5 hours, 23 nL of compounds dissolved in DMSO, positive and negative controls was transferred to the assay plate by a pintool work station. The plates were incubated at 37 C for 40 hours. The luminescence intensity were measured at 0h, 8h, 16h, 24h, 32h and 40h time points using ViewLux plate reader during compound treatment.
For orientation: qHTS replaces the single test concentration by a dilution series.
With `O=c1cc[nH]c(=S)[nH]1`, the Potency result is “inactive”.

Take `O=C(O)CCC(=O)O`: the Potency entry is “inactive”.

On to `O=C(O)CS`, for which the Potency entry was “inactive”.

On to `NC(=O)c1cnccn1`, for which the Potency entry is “inactive”.

Turning to `CCC1(c2ccccc2)C(=O)NCNC1=O`, the Potency result is “inactive”.

For the compound `O=C(O)c1cc(N=Nc2ccc(S(=O)(=O)Nc3ccccn3)cc2)ccc1O`, the Potency entry is “inactive”.

For the compound `NC(N)=O`, the Potency entry is “inactive”.

With `O=C(O)/C=C\C(=O)O`, the Potency entry is “inactive”.

Turning to `O=C(O)C(=O)O`, the Potency result is “inactive”.

As to `CCOc1ccc(NC(=O)CC(C)O)cc1` (stereo not given), the Potency entry is “inactive”.

In the case of `N=C(N)c1ccc(OCCCCCOc2ccc(C(=N)N)cc2)cc1`, the Potency entry is “inactive”.

On to `O=C(O)CCCCCCCC(=O)O`, for which the Potency result is “inactive”.

`Nc1ccc(S(=O)(=O)c2ccc(N)cc2)cc1`: the Potency result was “inactive”.

Turning to `CC1(C)[C@@H]2CC[C@@]1(C)C(=O)C2`, the Potency entry was “inactive”.

For the compound `Cc1cc(=O)[nH]c(=S)[nH]1`, the Potency result was “inactive”.

In the case of `O=C(O)c1cccnc1`, the Potency result is “inactive”.

Turning to `CNC[C@H](O)c1cccc(O)c1`, the Potency entry is “inactive”.

`NC(=O)NC1NC(=O)NC1=O` (stereo not given): the Potency result is “inactive”.

In the case of `NS(=O)(=O)c1cc(C(=O)O)c(NCc2ccco2)cc1Cl`, the Potency result is “inactive”.

Turning to `Nc1ccc(S(=O)(=O)Nc2nccs2)cc1`, the Potency result was “inactive”.

As to `Cn1cc[nH]c1=S`, the Potency entry was “inactive”.

Consider `COc1ccc2[nH]cc(CCNC(C)=O)c2c1`, for which the Potency result is “inactive”.

Consider `Cc1cn([C@H]2C[C@H](N=[N+]=[N-])[C@@H](CO)O2)c(=O)[nH]c1=O`, for which the Potency entry was “inactive”.

For the compound `NC(N)=NC(=O)c1nc(Cl)c(N)nc1N`, the Potency result was “inactive”.

As to `CC(=O)NS(=O)(=O)c1ccc(N)cc1`, the Potency result was “inactive”.

As to `CCCCC1C(=O)N(c2ccccc2)N(c2ccccc2)C1=O`, the Potency result was “inactive”.

On to `O=C1NC(=O)c2ccccc21`, for which the Potency entry was “inactive”.

Take `CC(C)(Oc1ccc(C2CC2(Cl)Cl)cc1)C(=O)O` (stereo not given): the Potency result is “inactive”.

For the compound `O=C1CN(/N=C/c2ccc([N+](=O)[O-])o2)C(=O)N1`, the Potency result is “inactive”.

With `Cc1ccc(O)cc1`, the Potency entry was “inactive”.

As for `CCCC(O)C(CC)CO` (stereo not given), the Potency result was “inactive”.

As for `O=S(=O)(O)NC1CCCCC1`, the Potency entry is “inactive”.

As to `CC(O)CO` (stereo not given), the Potency result was “inactive”.

For the compound `NNC(=O)c1ccncc1`, the Potency entry was “inactive”.

In the case of `CCCCC(CC)COC(=O)/C=C/c1ccc(OC)cc1` (stereo not given), the Potency entry was “inactive”.

In the case of `CCCCCCCCCCCCCCCC(=O)O`, the Potency result was “inactive”.

As for `O=C(c1ccccc1)c1ccccc1`, the Potency entry was “inactive”.

In the case of `Cc1ccc(S(=O)(=O)NC(=O)NN2CCCCCC2)cc1`, the Potency result is “inactive”.

In the case of `CC(O)CN(CCN(CC(C)O)CC(C)O)CC(C)O` (stereo not given), the Potency entry is “inactive”.

With `Cc1ccc(C)c(OCCCC(C)(C)C(=O)O)c1`, the Potency result was “inactive”.
